# Screening results from PubChem.
# CYP2C19 activ = cytochrome P450 2C19 (human) activation | 96,000 tested, under 10 active | activation factor at 5 µM | recombinant CYP2C19, luciferin-H EGE luminescence; hits give high values; 0 = fully inhibited enzyme, 1 = untreated enzyme | P33261;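 active = activation factor of at least 2 at 5 µM in the primary screen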;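 also: 0 = wells with 2.5 mM tranylcypromine and 1 = vehicle-only wells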
# Cav3 T inh = inhibitors of human Cav3.2 T-type calcium channel; B-score at 10 µM; Cav3.2-expressing cells, Fluo-4 calcium fluorescence FDSS; hits give low values; O95180; 4% of 100,000 active;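 active = single-dose well whose peak fluorescence ratio is a statistical outlier from its plate by either plate-standardised score or position-corrected B-score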
# CYP2C9 inh = inhibitors of human CYP2C9. CYP2C9 Supersomes, luciferin-H conversion, luminescence. inhibition, % at 5 µM. 20% of 96,000 active. AID 777;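 active = blocking of liver enzyme CYP2C9 beyond about 50% at 5 µM, limit read from the data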
# CYP2C19 inh = human CYP2C19 inhibition. CYP2C19 Supersomes, luciferin-H EGE luminescence, 30 min. inhibition, % at 5 µM. 21% of 96,000 active;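 active = CYP2C19 inhibition above a set limit at 5 µM in the primary screen, cut at about 50% in these data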;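 also: plate controls were negative control wells for no effect and 2.5 mM tranylcypromine positive control for full effect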
# CYP2C9 act = CYP2C9 (human) activation; P11712; activation factor at 5 µM; 1.4% of 96,000 active; AID 1024; recombinant CYP2C9, luciferin-H conversion, luminescence; hits give high values; factor 1 = untreated enzyme, 0 = blocked;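 active = activation factor of 2 or more for CYP2C9 at a 5 µM dose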;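 also: 0 = sulfaphenazole-blocked wells and 1 = vehicle-only wells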
# * marks the source's active call; other numbers are inactive results; x = no result shown. A selection: hits, their analogues and other compounds. The true share with any hit is near 27%.
SMILES,CYP2C19 activ,Cav3 T inh,CYP2C9 inh,CYP2C19 inh,CYP2C9 act
COc1ccc(C(=O)N2CCCC(c3nc(-c4cccs4)no3)C2)cc1OC (stereo not drawn),0.5,-0.25,4,55*,1
CCOc1ccc(-n2c(N)c(C(=O)NCc3cccnc3)sc2=S)cc1,0.9,0.63,21,10,0.8
O=C(Oc1ccc(-c2cnc3ccccc3n2)cc1)c1ccc(Br)o1,0.4,0.41,20,58*,0.8
CCN(CCCNS(=O)(=O)c1ccc2c(c1)CCN2C(C)=O)c1cccc(C)c1,0.4,x,32,62*,0.7
COc1cc(NC(=O)C2CCCCC2)c(OC)cc1NC(=O)CCC(=O)NCc1ccco1,1,0.57,6,1,0.9
CC1CCCN(C(=O)c2ccc3c(=O)n(Cc4ccc5c(c4)OCO5)c(=S)[nH]c3c2)C1 (stereo not drawn),0.6,-5.3*,45,40,0.5
Cc1sc2ncnc(SCC(=O)N3CCN(C(=O)c4ccco4)CC3)c2c1C,0.9,0.98,38,11,0.6
CCCCCCCCNc1ncnc2ccccc12,0.2,-2.4,82*,79*,0.2
CCn1c(C(=O)N2CCC(Cc3ccccc3)CC2)cc2sccc21,0.4,-0.024,58*,59*,0.4
CC(=O)c1ccc(NC(=O)CSCC(=O)Nc2ccc3ccccc3c2)cc1,0.8,-2.4,55*,15,0.5
CC(=O)c1cccc(NC(=O)CN(c2ccccc2F)S(C)(=O)=O)c1,0.5,0.42,49,54*,0.5
CCCCn1nnnc1NCc1ccc(OC)c(OC)c1,0.8,0.24,4,23,1
COc1ccc(C(=O)OCCN2CCOCC2)cc1,x,-0.49,x,x,x
CC(Sc1ccccc1)C(=O)Nc1ccccc1C(=O)N1CCOCC1 (stereo not drawn),0.9,0.85,10,12,0.9
CCC1Oc2ccc(C)cc2N(CC(=O)NCCN2CCCCCC2)C1=O (stereo not drawn),0.9,1.1,9,6,0.9
CCOc1ccccc1NC(=O)CSc1nnc(-c2ccco2)o1,0.7,-0.97,-29,27,1.3
O=C(NCc1ccco1)c1ccccc1NS(=O)(=O)c1ccc(Cl)s1,1.2,-7.4*,97*,-17,0
Cc1cc(=O)oc2cc(OCC(=O)NCc3cccnc3)ccc12,0.9,-0.013,2,6,1
COc1ccnc(Oc2ccc(F)cc2)c1C(=O)N/C=N/OCc1c(Cl)cccc1Cl,0.5,-0.18,75*,52*,0.3
COC(=O)c1c(N)sc(C(C)=O)c1C,1,0.31,5,-1,1
CCOc1ccc(-n2c(COc3ccc(C)cc3)nnc2SCC(N)=O)cc1,0.1,-1.2,38,91*,0.6
CCOc1nnnc2c1sc1nc(N3CCOCC3)c3c(c12)CCCC3,0.1,0.33,98*,94*,0
Cc1cc(NC(=O)C2(c3ccccc3)CCCC2)no1,0.6,x,29,42,0.7
CCOc1cc(C2C(C#N)=C(N)Oc3n[nH]c(C)c32)ccc1OCCN1CCOCC1 (stereo not drawn),1,-0.39,0,3,1
Cc1ccc(N=C(NOCc2ccc(Cl)cc2Cl)c2nonc2N)c(C)c1,0.6,-1.1,74*,42,0.3
SMILES,CYP2C19 activ,Cav3 T inh,CYP2C9 inh,CYP2C19 inh,CYP2C9 act
O=C(O)CCn1cnc2ccccc2c1=O,0.8,-0.02,-3,15,1
Cc1cnn(Cc2ccccc2)c1N,0.7,0.57,4,30,1
CCOc1ccccc1OCC(=O)Nc1nnc(COC)s1,x,0.087,x,x,x
Cc1sc2nc(C(C)C)nc(SCC(=O)N3CCN(C(=O)c4ccco4)CC3)c2c1C,0.2,1.7,92*,80*,0.1
Clc1ccc(-c2cn3nc4c(nc3n2)CCCC4)cc1,0.8,-1.4,7,17,0.9
CCN=C(NCC)SC1CC(=O)N(c2cccc(OCC)c2)C1=O (stereo not drawn),0.2,-0.86,-107,76*,2.1*
CC1CCN(c2ccc(NC(=O)c3cccnc3)cc2)CC1,0.6,0.041,72*,35,0.3
CCC(CC)C(=O)NCCc1ccc(OC)cc1,0.2,-0.34,59*,77*,0.4
COc1ccc(C(=O)O)cc1Nc1cc(C)nc2ncnn12,1,0.73,-3,-4,1
